Laboratory results from PubChem BioAssay (EPA / NIEHS).
Activity calls are given as the source filed them. How the source made its calls: active means hit-call score of the fitted dose curve at least 0.9, where 1 is the maximum; inactive means score below 0.9.

Columns and labels:
Conditions in all cases: mRNA level, 48 h; actives raise or lower the signal
[1] = read-out: ABC Transporter (ABCB11), ABCB11 (gene 8647); assay: LTEA_HepaRG_ABCB11: Life Technologies and Expression Analysis (LTEA) Assay for ABC Transporter (ABCB11) using HepaRG (AID 2283463)
Summary of the method: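 Differentiated human HepaRG cells in serum-free induction medium, dosed in duplicate for 48 h. Eight-point half-log series from 100 uM in 0.5% DMSO; ABCB11 mRNA by qRT-PCR, normalized to ACTB, GAPDH, POLR2A, fitted bidirectionally versus DMSO.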

[2] = read-out: ABC Transporter (ABCC2), ABCC2 (gene 1244); assay: LTEA_HepaRG_ABCC2: Life Technologies and Expression Analysis (LTEA) Assay for ABC Transporter (ABCC2) using HepaRG (AID 2283464)
Summary of the method: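 HepaRG, 48 h post-plating; serum-free induction medium; cpd 8-pt, 100 uM top, half-log, 0.5% DMSO, duplicate, 48 h. Readout: ABCC2 mRNA by qRT-PCR, norm. ACTB/GAPDH/POLR2A. Bidirectional fit vs DMSO baseline.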

[3] = read-out: Broad substrate specificity ATP-binding cassette transporter ABCG2 (Homo sapiens) (UniProt Q9UNQ0); assay: LTEA_HepaRG_ABCG2: Life Technologies and Expression Analysis (LTEA) Assay for ABC Transporter (ABCG2) using HepaRG (AID 2283465)
Summary of the method: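 Differentiated HepaRG cells were exposed for 48 h in serum-free induction medium to 8 half-log concentrations, top 100 uM, in 0.5% DMSO. ABCG2 mRNA was measured by qRT-PCR, normalized to ACTB, GAPDH and POLR2A, with bidirectional fitting versus DMSO.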

[4] = read-out: ATP-citrate lyase (ACLY), ACLY (gene 47); assay: LTEA_HepaRG_ACLY: Life Technologies and Expression Analysis (LTEA) Assay for ATP-citrate lyase (ACLY) using HepaRG (AID 2283466)
Summary of the method: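 Differentiated HepaRG cells exposed 48 h in serum-free induction medium to eight half-log concentrations up to 100 uM in 0.5% DMSO, duplicates. Transcript measured by Fluidigm TaqMan qRT-PCR, normalized to ACTB, GAPDH, POLR2A; bidirectional fit versus DMSO.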

[5] = read-out: Peroxisomal acyl-coenzyme A oxidase 1 (ACOX1) gene, ACOX1 (gene 51); assay: LTEA_HepaRG_ACOX1: Life Technologies and Expression Analysis (LTEA) Assay for Peroxisomal acyl-coenzyme A oxidase 1 (ACOX1) gene using HepaRG (AID 2283467)
Summary of the method: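 HepaRG cells, plated 48 h then switched to serum-free induction medium, were exposed in duplicate for 48 h to 8-point half-log concentrations up to 100 uM in 0.5% DMSO. ACOX1 mRNA was measured by qRT-PCR, normalized to ACTB/GAPDH/POLR2A, and fitted bidirectionally versus DMSO.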

[6] = read-out: Alkaline Phosphatase, Placental (ALPP) gene, ALPP (gene 250); assay: LTEA_HepaRG_ALPP: Life Technologies and Expression Analysis (LTEA) Assay for Alkaline Phosphatase, Placental (ALPP) gene using HepaRG (AID 2283468)
Summary of the method: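 HepaRG, 48 h plating then 48 h dosing, serum-free induction medium, 0.5% DMSO. 8 conc, half-log, max 100 uM, duplicates. Endpoint: ALPP transcript by qRT-PCR, housekeeping-normalized; gain or loss fitted vs DMSO.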

[7] = read-out: Bcl-2 (BAD) gene, BAD (gene 572); assay: LTEA_HepaRG_BAD: Life Technologies and Expression Analysis (LTEA) Assay for Bcl-2 (BAD) gene using HepaRG (AID 2283469)
Summary of the method: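 Differentiated HepaRG cells were exposed in duplicate in 0.5% DMSO for 48 h to eight-point half-log concentrations up to 100 uM. BAD mRNA was measured by Fluidigm TaqMan qRT-PCR, normalized to ACTB, GAPDH and POLR2A, and fitted bidirectionally against DMSO.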

[8] = read-out: adenosine kinase (ADK) gene, ADK (gene 132); assay: LTEA_HepaRG_ADK: Life Technologies and Expression Analysis (LTEA) Assay for adenosine kinase (ADK) gene using HepaRG (AID 2283471)
Summary of the method: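 ADK expression quantified by qRT-PCR, normalised to three housekeeping genes, after 48 h exposure of HepaRG cells to eight concentrations (top 100 uM, half-log steps, duplicate, 0.5% DMSO). Up- or down-regulation fitted relative to vehicle.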

[9] = read-out: Alpha-fetoprotein (AFP) gene, AFP (gene 174); assay: LTEA_HepaRG_AFP: Life Technologies and Expression Analysis (LTEA) Assay for Alpha-fetoprotein (AFP) gene using HepaRG (AID 2283472)
Summary of the method: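 After a 48 h plating period, cells are moved to serum-free induction medium and dosed in duplicate (100 uM maximum, half-log dilutions, 0.5% DMSO) for another 48 h. Total RNA goes to TaqMan qRT-PCR; AFP signal is housekeeping-normalized.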

[10] = read-out: BCL2L11 (gene 10018); assay: LTEA_HepaRG_BCL2L11: Life Technologies and Expression Analysis (LTEA) Assay for Bcl-2 (BCL2L11) gene using HepaRG (AID 2283473)
Summary of the method: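 Read-out is BCL2L11 transcript level by qRT-PCR, normalized to three housekeeping genes and fitted bidirectionally against 0.5% DMSO vehicle. HepaRG cells received chemicals for 48 h in serum-free induction medium, 100 uM down in half-log dilutions.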

[11] = read-out: Apolipoprotein A-V (APOA5) gene, APOA5 (gene 116519); assay: LTEA_HepaRG_APOA5: Life Technologies and Expression Analysis (LTEA) Assay for Apolipoprotein A-V (APOA5) gene using HepaRG (AID 2283474)
Summary of the method: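 Readout is APOA5 transcript level by qRT-PCR on Fluidigm dynamic arrays, normalized to three housekeeping genes. HepaRG cultures received chemicals for 48 h at up to 100 uM (half-log steps, 0.5% DMSO), with gain or loss scored relative to DMSO.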

[12] = read-out: Apoptosis regulator Bcl-2 (Homo sapiens) (UniProt P10415); assay: LTEA_HepaRG_BCL2: Life Technologies and Expression Analysis (LTEA) Assay for Bcl-2 gene using HepaRG (AID 2283475)
Summary of the method: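 Expression change of BCL2 mRNA in HepaRG after 48 h dosing, quantified by TaqMan qRT-PCR against three endogenous controls. Concentration-response used eight points up to 100 uM, vehicle 0.5% DMSO.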

[13] = read-out: Bcl-2 (BID) gene, BID (gene 637); assay: LTEA_HepaRG_BID: Life Technologies and Expression Analysis (LTEA) Assay for Bcl-2 (BID) gene using HepaRG (AID 2283476)
Summary of the method: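 Gain or loss of BID expression is fitted relative to 0.5% DMSO vehicle. Human HepaRG liver cells received a 48 h chemical exposure over an eight-point concentration range.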

[14] = read-out: Caspase-3 (Homo sapiens) (UniProt P42574); assay: LTEA_HepaRG_CASP3: Life Technologies and Expression Analysis (LTEA) Assay for cysteine-aspartic acid protease (CASP3) using HepaRG (AID 2283477)
Summary of the method: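 Read-out is CASP3 mRNA level by TaqMan qRT-PCR in human HepaRG cells after 48 h chemical exposure. Eight half-log concentrations topping at 100 uM were tested in 0.5% DMSO; gain or loss was fitted relative to DMSO.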

[15] = read-out: Cytochrome P450 (CYP24A1), CYP24A1 (gene 1591); assay: LTEA_HepaRG_CYP24A1: Life Technologies and Expression Analysis (LTEA) Assay for Cytochrome P450 (CYP24A1) using HepaRG (AID 2283478)
Summary of the method: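 HepaRG, 48 h chemical exposure, 8-pt half-log CRC from 100 uM, 0.5% DMSO vehicle, duplicates. Endpoint: CYP24A1 mRNA by Fluidigm TaqMan qRT-PCR, normalized ACTB/GAPDH/POLR2A; gain/loss fit vs DMSO.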

[16] = read-out: Cytochrome P450 (CYP1A2), CYP1A2 (gene 1544); assay: LTEA_HepaRG_CYP1A2: Life Technologies and Expression Analysis (LTEA) Assay for Cytochrome P450 (CYP1A2) using HepaRG (AID 2283479)
Summary of the method: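 CYP1A2 transcript induction or loss, quantified by Fluidigm qRT-PCR against three housekeeping genes, was fitted bidirectionally against 0.5% DMSO controls. Human HepaRG cells received eight half-log concentrations from 100 uM over 48 h.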

[17] = read-out: cysteine-aspartic acid protease (CASP8), CASP8 (gene 841); assay: LTEA_HepaRG_CASP8: Life Technologies and Expression Analysis (LTEA) Assay for cysteine-aspartic acid protease (CASP8) using HepaRG (AID 2283480)
Summary of the method: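 Differentiated HepaRG cells in serum-free induction medium, 48 h exposure, eight-point half-log series from 100 uM in 0.5% DMSO, duplicates. CASP8 mRNA by qRT-PCR, normalized to ACTB, GAPDH, POLR2A; bidirectional fit versus DMSO.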

[18] = read-out: Cytochrome P450 (CYP2B6), CYP2B6 (gene 1555); assay: LTEA_HepaRG_CYP2B6: Life Technologies and Expression Analysis (LTEA) Assay for Cytochrome P450 (CYP2B6) using HepaRG (AID 2283481)
Summary of the method: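 HepaRG cells plated 48 h, switched to serum-free induction medium, then dosed 48 h (8 points, half-log from 100 uM, 0.5% DMSO). RNA isolated; CYP2B6 expression measured by qRT-PCR; gain or loss fitted relative to DMSO.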

[19] = read-out: Cytochrome P450 2C19 (Homo sapiens) (UniProt P33261); assay: LTEA_HepaRG_CYP2C19: Life Technologies and Expression Analysis (LTEA) Assay for CYP2C19 using HepaRG (AID 2283482)
Summary of the method: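 Transcript levels of CYP2C19 were quantified by qRT-PCR after HepaRG cells were treated for 48 hours with test chemicals up to 100 uM (eight half-log concentrations, 0.5% DMSO vehicle). Gain or loss of signal was fitted relative to DMSO.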

[20] = read-out: Bcl-2 (BAX) gene, BAX (gene 581); assay: LTEA_HepaRG_BAX: Life Technologies and Expression Analysis (LTEA) Assay for Bcl-2 (BAX) gene using HepaRG (AID 2283470)
Summary of the method: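 Concentration-response endpoint fitted in both directions relative to 0.5% DMSO vehicle. Human HepaRG cultures receive test chemicals for 48 h at up to 100 uM; BAX mRNA is quantified by qRT-PCR against housekeeping genes.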

Measured: AC50

Broad substrate specificity ATP-binding cassette transporter ABCG2 (Homo sapiens), sequence (Q9UNQ0 whole entry, looked up): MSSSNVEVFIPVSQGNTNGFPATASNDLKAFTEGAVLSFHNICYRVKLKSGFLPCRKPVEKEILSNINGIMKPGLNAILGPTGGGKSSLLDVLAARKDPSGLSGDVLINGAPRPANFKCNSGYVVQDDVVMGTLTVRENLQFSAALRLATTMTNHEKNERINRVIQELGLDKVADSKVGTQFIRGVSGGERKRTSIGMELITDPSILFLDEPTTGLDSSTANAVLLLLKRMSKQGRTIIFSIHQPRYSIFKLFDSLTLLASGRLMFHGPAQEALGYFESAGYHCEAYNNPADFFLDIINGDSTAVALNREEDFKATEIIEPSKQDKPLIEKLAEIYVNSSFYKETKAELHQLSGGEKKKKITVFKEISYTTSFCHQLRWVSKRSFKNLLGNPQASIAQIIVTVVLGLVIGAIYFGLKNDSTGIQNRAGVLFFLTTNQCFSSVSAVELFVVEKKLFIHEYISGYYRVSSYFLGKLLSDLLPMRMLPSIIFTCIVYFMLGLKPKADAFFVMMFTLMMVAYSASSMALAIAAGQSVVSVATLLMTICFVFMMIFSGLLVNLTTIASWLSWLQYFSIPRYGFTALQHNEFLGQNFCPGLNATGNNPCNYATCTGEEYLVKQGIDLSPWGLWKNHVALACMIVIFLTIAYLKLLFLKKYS
Apoptosis regulator Bcl-2 (Homo sapiens), sequence (P10415 whole entry, looked up): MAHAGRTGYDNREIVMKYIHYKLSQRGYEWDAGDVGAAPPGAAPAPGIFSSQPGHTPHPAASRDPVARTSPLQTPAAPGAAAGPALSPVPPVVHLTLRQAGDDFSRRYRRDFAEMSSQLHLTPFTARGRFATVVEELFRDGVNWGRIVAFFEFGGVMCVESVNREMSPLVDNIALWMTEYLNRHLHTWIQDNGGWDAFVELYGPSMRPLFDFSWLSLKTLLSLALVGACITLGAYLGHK
Caspase-3 (Homo sapiens), sequence (P42574 whole entry, looked up): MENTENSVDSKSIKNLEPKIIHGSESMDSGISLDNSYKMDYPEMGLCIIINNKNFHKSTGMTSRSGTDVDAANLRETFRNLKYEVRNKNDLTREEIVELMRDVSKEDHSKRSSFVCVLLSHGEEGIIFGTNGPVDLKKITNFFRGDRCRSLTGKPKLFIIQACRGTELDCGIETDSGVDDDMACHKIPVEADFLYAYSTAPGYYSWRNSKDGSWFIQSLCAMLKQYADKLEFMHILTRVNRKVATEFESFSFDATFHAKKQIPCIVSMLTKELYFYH
Cytochrome P450 2C19 (Homo sapiens), sequence (P33261 whole entry, looked up): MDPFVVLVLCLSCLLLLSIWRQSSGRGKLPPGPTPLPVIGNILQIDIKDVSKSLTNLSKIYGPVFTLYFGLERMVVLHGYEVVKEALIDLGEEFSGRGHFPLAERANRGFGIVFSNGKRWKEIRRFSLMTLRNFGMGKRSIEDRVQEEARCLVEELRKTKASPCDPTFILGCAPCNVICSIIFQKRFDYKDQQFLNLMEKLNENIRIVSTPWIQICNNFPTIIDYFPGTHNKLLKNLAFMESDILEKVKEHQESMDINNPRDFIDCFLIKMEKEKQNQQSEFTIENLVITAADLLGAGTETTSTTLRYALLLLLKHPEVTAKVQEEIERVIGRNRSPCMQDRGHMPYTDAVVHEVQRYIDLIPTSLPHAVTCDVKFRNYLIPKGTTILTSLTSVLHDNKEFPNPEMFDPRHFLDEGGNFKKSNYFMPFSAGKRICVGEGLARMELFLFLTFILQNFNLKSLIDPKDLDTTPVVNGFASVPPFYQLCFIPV

COC(=O)CC(=O)OC
active: [9] 50 µM | [18] 1.93 µM | [19] 3.31 µM
not listed: [20]
inactive: all other assays above

CC(C)(O)c1coc(S(=O)(=O)NC(=O)Nc2c3c(cc4c2CCC4)CCC3)c1
active: [1] 50 µM | [16] 50 µM | [18] 2.62 µM
not listed: [6] | [13] | [19]
inactive: all other assays above

O=C1CCC(N2C(=O)c3ccccc3C2=O)C(=O)N1 (stereo not given)
not listed: [6]
inactive: all other assays above
